The source of these data is PubChem BioAssay (Tox21).

Records with an inconclusive call do not appear. Entries that show only a call come without a potency. Activity calls are given as the source filed them. Calls follow the shape of the dose curve; as a rule, active = well fitted inhibition curve with a large enough effect in the signal ratio in the repeat runs, with a control signal flat; inconclusive = weak or mixed curves, or effect the other way; inactive = flat fitted curve, though single readings scatter; the % refers to the signal ratio.

Chain of D(2) dopamine receptor (Homo sapiens) (P14416 whole entry, looked up): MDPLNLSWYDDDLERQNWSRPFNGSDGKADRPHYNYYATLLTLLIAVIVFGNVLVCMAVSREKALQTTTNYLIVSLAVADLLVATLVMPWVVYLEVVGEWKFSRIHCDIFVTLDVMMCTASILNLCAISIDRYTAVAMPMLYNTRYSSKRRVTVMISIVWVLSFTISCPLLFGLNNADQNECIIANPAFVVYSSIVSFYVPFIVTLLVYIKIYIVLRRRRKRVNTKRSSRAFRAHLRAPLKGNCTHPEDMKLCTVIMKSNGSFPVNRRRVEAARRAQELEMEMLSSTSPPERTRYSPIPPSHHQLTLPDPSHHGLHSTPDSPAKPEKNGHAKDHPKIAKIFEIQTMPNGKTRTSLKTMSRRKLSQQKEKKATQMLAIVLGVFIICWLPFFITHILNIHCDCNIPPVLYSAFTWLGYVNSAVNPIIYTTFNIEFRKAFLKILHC

For the test, the target named is D(2) dopamine receptor (Homo sapiens) (UniProt P14416). The test can be described thus: Dopamine D2 receptor (DRD2) small molecule antagonists, cell-based qHTS assay (AID 1963595). To be noted: HEK293-DRD2 cAMP HTRF antagonist mode; series mostly up to 92.4 µM. Summed up:
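Antagonism was scored as restored cAMP in HEK293-DRD2 cells. These cells were stimulated with 200 nM NKH477 and 12 nM quinpirole for 30 min at room temperature, in the presence of 0.1 mM Ro20-1724.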
For orientation: qHTS replaces the single test concentration by a dilution series.
As to `N#Cc1sc2c(=O)c3ccccc3c(=O)c=2sc1C#N`, the Potency entry is “inactive”. Consider `C=CC(=O)OCC`, for which the Potency entry is “inactive”. For the compound `Cc1c(Cl)c(=O)oc2cc(OP(=O)(OCCCl)OCCCl)ccc12`, the Potency result was “inactive”.

`O=C(CBr)Nc1ccc(Cl)cc1C(=O)c1ccccc1F`: the Potency entry was “inactive”. For the compound `CC1=NNC(=O)N(/N=C/c2cccnc2)C1`, the Potency entry is “inactive”.

For `[O-][Cl+3]([O-])([O-])O`, the Potency entry is “inactive”.

`CCOC(=O)C(Cl)Cc1cc(-n2nc(C)n(C(F)F)c2=O)c(F)cc1Cl` (configuration not stated): the Potency result was “inactive”. With `CCOP(=O)(SC(C)CC)N1CCSC1=O` (configuration not stated), the Potency entry is “inactive”. Take `CCOP(=S)(OCC)Oc1cc(-c2ccccc2)on1`: the Potency result is “inactive”. `CCNP(=S)(OC)O/C(C)=C/C(=O)OC(C)C` (configuration not stated): the Potency result is “inactive”. For the compound `COP(=O)(OC)O/C(C)=C/C(=O)N(C)C`, the Potency result was “inactive”. In the case of `CCOC(=O)CCN(SN(C)C(=O)Oc1cccc2c1OC(C)(C)C2)C(C)C`, the Potency result is “inactive”. Take `CN1C2CCC(C)(C)C1CC(OC(=O)C(O)(c1cccs1)c1cccs1)C2` (configuration not stated): the Potency entry was “inactive”. As for `C[C@H](CN1CCOCC1)C(C(=O)N1CCCC1)(c1ccccc1)c1ccccc1`, the Potency result was “inactive”. Consider `NNCc1ccccc1`, for which the Potency entry was “inactive”. As to `ClC(Br)Br`, the Potency result is “inactive”. With `C#CC(C)(C)O`, the Potency result is “inactive”. As for `CCN1CCC2(CC1)COc1cc3c(cc12)N(C(=O)c1ccc(-c2ccc(-c4nnc(C)o4)cc2C)cc1)CC3`, the Potency entry was “inactive”.

Regarding `CNC(=O)O/N=C(\C)C(C)S(C)(=O)=O` (configuration not stated), the Potency result is “inactive”. Consider `CCOC(=O)c1cn2nc(OP(=S)(OCC)OCC)cc2nc1C`, for which the Potency result was “inactive”. The value for `CCC1(c2ccccc2)C(=O)N(COC)C(=O)N(COC)C1=O` was “inactive”; that for `CCS(=O)(=O)CCSP(=O)(OC)OC` was “inactive”.
